From ChEMBL document CHEMBL3988442, “University of Dundee, Small-Polar-MMV Screening Library” (2021)
Among all 38,000 compounds or so, about 1,200 (3.2%) showed an effect of 50% or more. The median lay at about -58%. The sample as a whole holds a higher share of strong results than the screen did.

Tested on: Plasmodium falciparum
Assay: Calibr Malaria Delayed Death Assay SOP
Format: functional, organism-based
Design: scale not given: in the data most compounds retested in dose-response had high values
Conditions: concentration 4.99e-06 (unit not given; other assays of the set use mol/L)

SMILES	Percent Effect [%]
c1ncn(CC2CCCN(Cc3noc(C4CC4)n3)C2)n1 (configuration not stated)	-140.8
CN(C)CCN1CC2(CCCN(c3ncc(Cl)cc3F)C2)CCC1=O (configuration not stated)	82.66
CNC(=O)C1CCN(c2nc3nc[nH]c(=O)c3s2)CC1	-123.8
CN(C)c1nccc(N2CCO[C@H]3CN(Cc4ccsc4)C[C@H]32)n1.O=C(O)C(F)(F)F	68.45
Cc1ccc2cccc(S(=O)(=O)N(C)C3CCCN(C)C3)c2n1 (configuration not stated)	32.17
COCCN(Cc1sccc1C)C(=O)C1CCN(C(C)C)CC1	57.24
CCOC(=O)C1(CCOC)CCCN(Cc2nccn2CC)C1 (configuration not stated)	6.985
O=C(O)C(F)(F)F.O=C(O)C(F)(F)F.c1csc(CN2CCC3(CC2)CCN(CC2CC2)CC3)n1	31.82
CN(Cc1cccs1)c1cc(N2CCCC2CO)ncn1 (configuration not stated)	-120.2
O=C(CN1CCCS1(=O)=O)Nc1ccc(OC2CCCC2)cc1	-131
CC(C)n1c(=O)c2ccccc2n(CCN(C)C)c1=O.Cl	33.53
O=C(Cc1ccccn1)N1CCc2ncnc(NC3CCC3)c2CC1.O=C(O)C(F)(F)F	-99.33
Cc1nc2n(n1)CC(NCc1c(Cl)ccc3cccnc13)CC2 (configuration not stated)	-131.5
O=C(c1ccc(F)cc1)N1CCOC(c2nc(-c3ncccn3)no2)C1 (configuration not stated)	-155.2
N#Cc1ccc(OC[C@]23COC[C@H]2CN(Cc2ccccn2)C3)nc1	-50.77
O=C(c1ccnc(CC2COc3ccccc3C2)c1)N1CCCC1 (configuration not stated)	-41.96
CCCn1cc(CNCC(c2ccc(C)s2)N2CCOCC2)cn1 (configuration not stated)	54.23
CC(C)[C@H](NC(=O)NC1CCS(=O)(=O)C1)C(=O)NCc1ccc(Cl)cc1 (some centres not stated)	-111.5
Cc1noc(Cl)c1CCC(=O)N1CCN(c2ccccc2)CC1	51.57
Cn1cnnc1CC1CCN(Cc2nn(C)c3cccc(Cl)c23)CC1	-15.19
COc1ccc(OC)c(Nc2nc3c(C)nn(C)c3c(=O)n2C)c1	-88.36

SMILES	Percent Effect [%]
CCc1cc(NCCc2cc(F)cc(F)c2)n2nccc2n1	-125.8
COc1cc(NC(=O)c2cc(Cl)ccc2F)c(C(=O)N(C)C)cc1OC	-86.88
CCc1nc(CN2CCCC(N(C)Cc3nc(C)c(C)o3)C2)no1 (configuration not stated)	-5.85
CS(=O)(=O)C1(C(=O)NC2CCc3nccn3C2)CCCC1 (configuration not stated)	-116.8
CCCS(=O)(=O)N1C[C@H]2C[C@H](C(=O)Nc3cccnc3)[C@@H](C1)O2	-54.27
C[C@@H]1CN(C(=O)C2CCS(=O)(=O)CC2)C[C@@]1(O)C1CC1	-43.61
COc1ccc(F)cc1CN1CCCC(c2cc(C(N)=O)[nH]n2)C1 (configuration not stated)	-17.41
CN1CCC2(CC1)C(=O)N(C)c1ccc(F)cc12.Cl	-104.9
FC(F)(F)c1cc(-c2cccs2)nc(N2CCN3CCCC3C2)n1 (configuration not stated)	-49.64
CCCOC1Sc2nnc(C)n2N=C1c1ccccc1 (configuration not stated)	-105.9
COc1cc(C(C)=O)ccc1OCCNCc1ccco1.Cl	-1.065
CC(=O)Nc1ccc(CNCC(O)c2ccc(C)cc2)cc1 (configuration not stated)	-93.75
O=C(CCc1ccccn1)NC1CCCN(C2Cc3ccccc3C2)C1 (configuration not stated)	9.867
COc1cc(C2CC(=O)Nc3c2c(=O)[nH]n3C2CCCCC2)ccc1O (configuration not stated)	-62.17
Cc1nc(C)c(C(=O)Nc2cnn(CC(=O)NC3CCCC3)c2)s1	-124.2
Cc1cc2n(n1)CC(CNCc1ccccc1Cn1cccn1)CN2 (configuration not stated)	-15.62
Oc1cccc(CNC2CCN(CCc3ccncc3)CC2)c1	-23.71
CC(C)Oc1ccccc1-c1cc(CN)ccc1F	60.74
CC(=O)N1CCN(C(=O)NCCc2ccc(Cl)s2)CC1	-108.8
O=C(NCc1cccs1)[C@H]1CC[C@@H]2[C@@H](CCN2Cc2ccoc2)O1.O=C(O)C(F)(F)F	4.133
CN1CCOC(CNCC(=O)NCCC2=CCCCC2)C1 (configuration not stated)	-80.77

SMILES	Percent Effect [%]
CC(Cn1cncn1)NCCN1CCc2ccccc21 (configuration not stated)	-79.84
Cc1noc(C)c1CN1C[C@@H]2C[C@@H](C)O[C@@H]2C1.O=C(O)C(F)(F)F	-81.78
CS(=O)(=O)CCCNCc1c(Cl)cccc1N1CCCC1	71.32
CC(O)CN1CCC(CNCc2cn(-c3ccccc3)nn2)CC1 (configuration not stated)	-67.96
Cc1sc2nc(CCN)nc(N3CCC(N4CCCC4)CC3)c2c1C	84.16
O=C(NCCNc1cncc(Br)c1)c1ccc(O)cc1	50.22
CCc1noc(CN(Cc2cccs2)C2CC2)n1	-139.3
O=C(NC[C@H]1CCCC[C@H]1O)c1ccc2nc(-c3ccco3)[nH]c2c1	-121.1
CN1CCN(c2ccccc2NC(=O)c2ccco2)CC1	31.7
Cc1ccc(NC(=O)N2CC[C@@H](O)C2)c(-c2nc(C3CC3)no2)c1	-83.22
CCC[C@H]1CN(S(=O)(=O)c2cc(C)ccc2F)C[C@@H]1N	52.25
O=C1NCCCCC1Sc1ccc(F)cc1F (configuration not stated)	-40.24
COc1ccccc1-c1ncc(CN2CCCC[C@H](N(C)C)C2)s1	69.91
NC(=O)NCCC(=O)NCc1cccnc1N1CCc2ccccc2C1	-76.53
COCCCC1CCN([C@@H]2c3ccccc3C3(CCNCC3)[C@H]2O)CC1	36.42
COc1cccc(CNC(=O)N2CCN(Cc3cc(C)on3)CC2)c1	-21.77
Cc1ccccc1-c1cc(NC(=O)CC(C)C)n(CCO)n1	-65.33
CCN1CCC2(CC1)CC(NC(=O)c1csnn1)c1ccccc1O2.O=C(O)C(F)(F)F (configuration not stated)	-39.08
Fc1ccc(OCc2nnc([C@H]3CCN(Cc4ccccn4)C3)o2)cc1	-10.02
CCN(CC)CCn1cnc(-c2ccccc2)c1-c1cnc(C)s1	52.89
